# Assay outcomes deposited in PubChem BioAssay by Corson Lab, School of Medicine, Indiana University.
# FECH block: inhibitors of human ferrochelatase; actives 3.3% (n = 20,000); purified FECH, Ni-mesoporphyrin absorbance 550 nm; calls only at 10 µM (by protocol); AID 1671448; P22830;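 active means enzyme reaction rate more than 3 SD below the solvent-only control wells on the same plate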;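 further: lower slope than DMSO wells means FECH inhibition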
# Target sequence (P22830 whole entry, looked up): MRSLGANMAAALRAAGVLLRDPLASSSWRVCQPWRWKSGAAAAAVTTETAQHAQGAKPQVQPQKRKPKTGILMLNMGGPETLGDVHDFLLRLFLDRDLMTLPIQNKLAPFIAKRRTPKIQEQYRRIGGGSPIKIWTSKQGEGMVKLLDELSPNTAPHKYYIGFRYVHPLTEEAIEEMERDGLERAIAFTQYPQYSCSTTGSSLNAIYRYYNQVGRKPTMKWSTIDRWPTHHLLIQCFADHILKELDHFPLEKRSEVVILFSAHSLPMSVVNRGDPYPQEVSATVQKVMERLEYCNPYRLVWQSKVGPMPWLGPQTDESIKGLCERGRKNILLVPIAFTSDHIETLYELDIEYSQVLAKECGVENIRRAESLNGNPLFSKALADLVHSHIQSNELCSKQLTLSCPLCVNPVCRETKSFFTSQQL
# Active calls of the source: *; i = inactive; + = active, no number. This excerpt belongs to a sample that is enriched for hits.
SMILES,FECH block
O=C(NC1CCCCC1)c1nc[nH]c1C(=O)NC1CCCCNC1=O (centres undefined),i
NS(=O)(=O)c1ccc(CCNC(=O)c2csnn2)cc1,i
CSc1nc(Nc2ccccc2)c(C#N)c(-c2ccc(C)cc2)n1,i
Cc1cccnc1CN1CCN(CC2CCOC2)CC1 (centres undefined),i
CC1c2cccn2CCN1C(=O)CNS(=O)(=O)c1cccs1 (centres undefined),i
COc1cccc(NC(=O)c2nc3ccccc3n(C)c2=O)c1,i
O=C(NCc1ccccn1)c1nc[nH]c1C(=O)NCc1ccccc1,+
CN(Cc1ccc(Sc2ncccn2)o1)CC1CC(=O)N(C2CCCC2)C1 (centres undefined),i
Cc1ccc(C(=O)Nc2ccc(Nc3nc(C)cc(N(C)C)n3)cc2)cc1,i
Cc1ccc2c(c1)c(CNC(=O)c1ccc3c(c1)OCO3)nn2C,i
Cc1ccc(-n2c(CN3CCN(S(=O)(=O)c4ccc(F)cc4)CC3)nc3cccnc32)cc1,i
Cc1nc2c(c(=O)n1C)CCN(C(=O)CN1CCCCC1=O)CC2,i
O=C(CCC(=O)N1CCc2cc(S(=O)(=O)NCC3CCCO3)ccc21)N1CCOCC1 (centres undefined),i
CCc1ccc2c(c1)-c1ccccc1S(=O)(=O)N2CC(=O)NCCSC1CCCCC1,i
Cc1ccc(N(Cc2nc3nc(C)cc(C)n3n2)S(=O)(=O)c2ccc(C)cc2)cc1,i
Cc1ccc(C2=CC(c3ccc(F)cc3)n3nc(NS(=O)(=O)c4ccc(C)cc4)nc3N2)cc1 (centres undefined),i
O=C(CSc1cc(N2CCCCC2)ncn1)Nc1ccc2c(c1)OCCO2,i
COc1cccc(-c2[nH]ncc2C(=O)N2CCC3(CCNC(=O)CC3)CC2)c1,i
CN(CCOc1ccccc1)c1ncnc2[nH]ccc12,+
CC(=O)Nc1ccnn1CC1=CCN(Cc2c(C)noc2C)CC1,i
CCc1ccc(C2=C(C)C(=O)N(CC(=O)NCc3cccs3)S2(=O)=O)cc1,i
Cc1ccc(-n2c(CN3CCN(S(=O)(=O)c4cc(F)cc(F)c4)CC3)nc3cccnc32)cc1,+
COc1ccc(CNc2nc3nc(CN4CCc5ccccc5C4)cc(=O)n3[nH]2)cc1,+
Cc1cccc(CN2CC(=O)N(Cc3ccc(Cl)cc3)c3ccccc3S2(=O)=O)c1,i
COc1cccc(-c2[nH]ncc2C(=O)NC2CCC(n3cnnc3)CC2)c1 (centres undefined),i
SMILES,FECH block
CCn1nc(C(=O)O)c2c1CCN(C(=O)CCn1cnc3ccccc31)C2,i
Cc1ccc(NC(=O)CN2c3ccc(Br)cc3-c3ccccc3S2(=O)=O)cc1C,+
CC(C)c1nc(CN(C)C(=O)CN2CCCN(C)CC2)cs1,i
COC(C)c1ccc(-c2cc(C(=O)O)cc(S(=O)(=O)N3CCCC3)c2)cc1 (centres undefined),i
O=C(CN1CCN(Cc2ccccc2)S1(=O)=O)Nc1cccc(Cl)c1,i
O=C(O)c1ccc(CN2CCC(c3[nH]ncc3-c3ccccc3)CC2)cc1,i
CCOc1ccc(NC(=O)Nc2ccc(Sc3c(CC)c(C)nc4ncnn34)cc2)cc1,i
Cc1cc(CNc2nccc(CCC(F)(F)F)n2)n[nH]1,i
COc1ccc(S(=O)(=O)NCCn2c(-c3ccccc3)nc3cccnc32)cc1OC,+
CCOC(=O)CCc1c(C)nc2nc(CNc3ccc(F)cc3)[nH]n2c1=O,i
Cc1ccc(CN2CCN(CC(=O)Nc3ccc(C)c(C)c3)S2(=O)=O)cc1,i
Cc1cc(C)n2nc(CN(c3cccc(Cl)c3)S(=O)(=O)c3ccccc3)nc2n1,i
C=CCOc1cccc(NC(=O)CN2c3ccc(Br)cc3-c3ccccc3S2(=O)=O)c1,i
Cc1ccc(NC(=O)CN2CCCC(OCc3ccccn3)C2)cc1C (centres undefined),+
CCc1cccc(CC)c1NS(=O)(=O)c1cc(N2C(=O)CCS2(=O)=O)ccc1OC,i
COc1ccc(NCc2cc(=O)n3[nH]c(NCc4ccc(F)cc4)nc3n2)cc1,i
Cn1c(=O)n(CCOc2ccccc2)c(=O)c2cnc(-c3cccnc3)nc21,i
CCOC(=O)c1ccc(NC(=O)CN2CCN(Cc3ccc(F)cc3Cl)S2(=O)=O)cc1,i
COc1cccc(-c2cc(N3CCN(C(=O)Nc4cc(Cl)c(OC)cc4OC)CC3)ncn2)c1,i
OCCN1CCN(c2nc(Nc3ccc(Cl)cc3)c3cnn(-c4ccccc4)c3n2)CC1,+
c1cc(-c2nccn2CCCc2nn[nH]n2)cc(-n2cccn2)c1,i
Cc1nc(C2CC2)ncc1C(=O)NCC(c1ccco1)N1CCCC1 (centres undefined),i
CCc1c(C(=O)N(C)CCn2ccnc2C)[nH]c2ccccc12,i
COC(=O)CNS(=O)(=O)c1cc(N2C(=O)CCS2(=O)=O)ccc1OC,i
CCN(CCN(C)C)c1ncc(NS(=O)(=O)c2cc(C)cc(C)c2)cc1C(=O)O,i
SMILES,FECH block
COc1ccc(Nc2nc(N3CCCC3)nc3c2cnn3-c2ccccc2)cc1,+
COc1ccc(S(=O)(=O)N2CCN(c3nc(C)cc(N4CCN(C)CC4)n3)CC2)cc1,i
Cc1cccc(CN2CCCN(CC(=O)Nc3cccc(C)c3)S2(=O)=O)c1,i
Cc1cnc(CN(C)C(=O)c2ccc(OCC(=O)N3CCCCC3)cc2)[nH]1,+
O=S(=O)(NCCn1c(-c2ccccc2)nc2cccnc21)c1ccccc1Cl,i
COc1ccc(Cl)cc1NCc1nc2nc3c(c(=O)n2[nH]1)CCC3,i
C=CCn1cc(CN(Cc2sccc2C)C2CC2)c(C)n1,i
COc1cccc(-c2cc(N3CCN(S(=O)(=O)c4ccc(F)cc4)CC3)ncn2)c1,i
COc1ccc(CN2CCCN(CC(=O)Nc3ccccc3F)S2(=O)=O)cc1,i
CCN1C(SCC(=O)Nc2ccccc2C)=NS(=O)(=O)c2ccccc21,+
COc1ccc(-c2nc(Cn3c(=O)c4cnc(-c5cccs5)nc4n(C)c3=O)c(C)o2)c(OC)c1,i
CN(Cc1ccccc1)S(=O)(=O)c1ccc(N2C(=O)CCS2(=O)=O)cc1,i
Cc1ncsc1CCC(=O)NCc1nc(-c2ccccc2)n[nH]1,i
OCCN1CCN(c2nc(Nc3ccc(F)cc3)c3cnn(-c4ccccc4)c3n2)CC1,i
CN1CCN(S(=O)(=O)c2ccc3c(c2)CCN3C(=O)CCC(=O)N2CCOCC2)CC1,i
CC1CCc2[nH]nc(C(=O)N3CCCn4nc(C(=O)NC5CC5)cc4C3)c2C1 (centres undefined),i
Cc1nc2cccnc2n1C1CCN(C(=O)Nc2ccccc2Cl)CC1,i
Cc1cc(C)n2nc(CN(C(=O)CC(C)C)c3ccc(Cl)cc3)nc2n1,i
CN1CCc2[nH]nc(C(=O)N3CCc4c(nc[nH]c4=O)C3)c2C1,i
CC(C)c1ccc2c(c1)-c1ccccc1S(=O)(=O)N2CC(=O)NCCSC1CCCCC1,i
Cc1ccnc(NCCN2CC(=O)N3CC[C@@H](O)C[C@H]3C2=O)c1,i
Cc1oc(-c2ccc(Cl)cc2)nc1CSc1nc(-c2ccccc2)cc(=O)[nH]1,i
CCn1nc(C)c(NC(=O)CN2CCCOc3c(cccc3OC)C2)c1C,i
COCc1nc2cccnc2n1C1CCN(S(=O)(=O)c2ccc(NC(C)=O)cc2)CC1,+
COc1cc(OC)c(Nc2c(-c3ccc4c(c3)CCCC4)c(=O)c2=O)cc1Cl,i
COc1cccc(-c2cc(C(=O)N3CCN4CCN(C)CC4C3)[nH]n2)c1 (centres undefined),i
O=S(=O)(NCCn1c(C(F)(F)F)nc2cccnc21)c1ccc2c(c1)CCCC2,i
